Results published in PubChem BioAssay (NCATS).
Records with an inconclusive call do not appear. Activity calls are given as the source filed them. The call rests on the fitted dose curve; in most records, active means well fitted cell-killing curve with a large enough effect; inconclusive means small, poorly fitted or top-dose-only effect, or effect the other way; inactive means no such curve, though single readings can be large or run the other way.

experiment: Viability qHTS for spleen associated tyrosine kinase inhibitor (SYKi) naive MV4-11 cells (AID 1963823); conditions: MV4-11 AML viability, CellTiter-Glo luminescence, 72 h; series mostly up to 45 µM; viability (% of control): at the top concentration; further: nearly all actives have a fitted effect of over 40% in size
How it was run: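 Compounds were dispensed acoustically onto plates, MV4-11 cells (SYKi-naive) added at 500 per well, and plates incubated 72 hr at 37 C. CellTiter-Glo was added and luminescence measured after 10 min.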
Potency means the concentration at half of the fitted maximal effect.

Compound	viability (% of control)	Potency
CC(C)CC1OC(=O)C2CCCN2C(=O)CCNC(=O)C(Cc2ccccc2)NC(=O)C(C(C)C)N(C)C(=O)C(C(C)C)N(C)C1=O (stereo not drawn)	59.1% [at 17.3 µM] (inactive)	–
NC(=O)c1ncn(C2O[C@H](CO)[C@@H](O)[C@H]2O)c1N (stereo partly drawn)	89.1% (inactive)	–
COc1cc2c(cc1O)C1(Cc3ccc4c(c3C1=O)OCO4)N(C)CC2 (stereo not drawn)	64.5% (inactive)	–
CN1CCCN(C(=O)c2cccc(-c3ccc(/C=C4\C(=O)Nc5ccc(Cl)cc54)o3)c2)CC1	–	184 nM (active)
CC(C)(O)/C=C/C1=CC(=O)[C@@](C)(O)C[C@H]1O	65.4% (inactive)	–
CC(C)=CCC[C@](C)(O[C@@H]1O[C@H](CO[C@@H]2OC[C@@H](O)[C@H](O)[C@H]2O)[C@@H](O)[C@H](O)[C@H]1O)[C@H]1CC[C@]2(C)[C@@H]1[C@H](O)C[C@@H]1[C@@]3(C)CC[C@H](O[C@@H]4O[C@H](CO)[C@@H](O)[C@H](O)[C@H]4O[C@@H]4O[C@H](CO)[C@@H](O)[C@H](O)[C@H]4O)C(C)(C)[C@@H]3CC[C@]12C	78.7% [at 17.3 µM] (inactive)	–
CCC(C)C(=O)O[C@H]1[C@@H](OC(=O)c2ccoc2)C[C@](C)(O)[C@]23OC(C)(C)[C@H](C[C@H](OC(=O)c4ccoc4)[C@]12COC(C)=O)[C@H]3OC(C)=O (stereo partly drawn)	65.9% [at 17.3 µM] (inactive)	–
COC(=O)C[C@H]1[C@]2(C)C3=C(C)[C@H](c4ccoc4)C[C@H]3O[C@@H]2[C@H](O)C2[C@](C)(C(=O)OC)C=CC(=O)[C@@]21C (stereo partly drawn)	44.7% [at 17.3 µM] (inactive)	–
Cc1c(C2=CCN(C(=O)N(C)C(C)C)CC2)nnn1-c1cccnc1F	55% (inactive)	–
O=C(O)[C@H](Cc1ccccc1)Oc1ccc(-c2ccccc2)cc1	57.5% (inactive)	–
C[C@H](CCC(=O)O)[C@H]1CC[C@H]2[C@@H]3C[C@H](O)[C@@H]4C[C@H](O)CC[C@]4(C)[C@H]3CC[C@]12C	89.5% (inactive)	–
CC(=O)OC1C(O)/C(C)=C\C2C(OC(=O)c3ccccc3)C(C)CC2(OC(C)=O)C(OC(C)=O)C(C)/C=C/C(C)(C)C1OC(C)=O (stereo not drawn)	53.3% [at 17.3 µM] (inactive)	–
COC(=O)C1=CO[C@@H](O[C@@H]2O[C@H](CO)[C@@H](O)[C@H](O)[C@H]2O)[C@H]2[C@@H]1[C@H](O)C[C@]2(C)O	67.3% [at 17.3 µM] (inactive)	–
COc1cc(/C=C/C(=O)O)ccc1O[C@@H]1O[C@H](CO)[C@@H](O)[C@H](O)[C@H]1O[C@@H]1OC[C@](O)(CO)[C@H]1O	86% [at 17.3 µM] (inactive)	–
C=C1CCC2C(OC(=O)C2(O)COC(C)=O)C2C(=C)C(O)CC12 (stereo not drawn)	59.8% (inactive)	–
C=C1[C@@H](C)[C@H]2[C@H](Cc3c[nH]c4ccccc34)NC(=O)[C@]23C(=O)/C=C/C(=O)[C@H](O)/C(C)=C\[C@@H](C)C/C=C/[C@H]3[C@@H]1O	–	2000 nM (active)
O=S(=O)(O)c1ccc(Nc2ncnc3c2ncn3[C@@H]2O[C@H](CO)[C@@H](O)[C@H]2O)cc1	78.3% (inactive)	–
C=C1[C@@H]2CC[C@@H]3[C@@](CCC4C(C(=O)O)(C(=O)O)C[C@@H](O[C@@H]5O[C@H](CO)[C@@H](O)[C@H](O)[C@H]5OC(=O)CC(C)C)C[C@]43C)(C2)[C@H]1O (stereo partly drawn)	51.5% [at 17.3 µM] (inactive)	–
C=C[C@H]1[C@H](O[C@@H]2O[C@H](CO)[C@@H](O)[C@H](O)[C@H]2O)OC=C(C(=O)OC)[C@H]1CCOC(=O)c1cc(O)c(O)c(O)c1	74.6% [at 17.3 µM] (inactive)	–
CC(NCc1ccc(OCc2cccc(F)c2)cc1)C(N)=O (stereo not drawn)	65.2% (inactive)	–
CN(Cc1ccc(C(=O)O)cc1)c1ccc(OCc2c(-c3c(Cl)cccc3Cl)noc2C2CC2)nc1C(F)(F)F	–	20600 nM (active)
CC(=O)O[C@@]1(C)C[C@@H](O)[C@]2(O)C=CO[C@@H](O[C@@H]3O[C@H](CO)[C@@H](O)[C@H](O)[C@H]3O)[C@@H]21	74.9% [at 17.3 µM] (inactive)	–
C=C(C(=O)O[C@H]1C/C(C)=C/CC/C(CO)=C/[C@H]2OC(=O)C(=C)[C@H]12)C(O)CO (stereo partly drawn)	–	2020 nM (active)
CC(=O)O[C@@H]1[C@H]2[C@@H](OC(=O)c3ccccc3)[C@@H](C)C[C@]2(O)[C@H](OC(C)=O)[C@@]2(C)[C@@H]3CC(C)(C)C(=O)[C@]3(OC(C)=O)C[C@@]12C	57.8% [at 17.3 µM] (inactive)	–
CC(=O)O[C@H]1CC[C@@]2(C)C(CC[C@@H](C)[C@]23Cc2c(O)cc4c(c2O3)CN([C@@H](CCC(=O)O)C(=O)O)C4=O)C1(C)C (stereo partly drawn)	83.6% [at 17.3 µM] (inactive)	–
CC1CCCC(O)CC(=O)c2c(O)cc(O)cc2CC(=O)O1 (stereo not drawn)	–	3210 nM (active)
COc1cccc(C(=O)N2CCN(C(=O)COc3cccc(C)c3)CC2)c1OC	56% (inactive)	–
CC1(C)CC[C@]2(C(=O)O[C@@H]3O[C@H](CO)[C@@H](O)[C@H](O)[C@H]3O)[C@H](O)C[C@]3(C)C(=CCC4[C@@]5(C)CC[C@H](O[C@@H]6OC[C@@H](O)[C@H](O)[C@H]6O)[C@@](C)(C(=O)O)C5CC[C@]43C)[C@@H]2C1 (stereo partly drawn)	78.3% [at 17.3 µM] (inactive)	–
